PubChem BioAssay (Tox21)
A number with no mark means an inactive call. Records with an inconclusive call do not appear. A call without a number means that no potency is given here. The source made the active and inactive calls. Unless noted, the call rests on the fitted dose curve; in most records, active means well fitted curve in the direction sought with a large enough effect in the repeat runs; inconclusive means weak or mixed curves; inactive means no such curve, though single readings can be large; an effect the other way counts as inactive or inconclusive.

Columns and labels:
[1] = qHTS assay to identify small molecule agonists of the sonic hedgehog signaling (Shh) pathway (AID 1259368; calls by dose curve;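 further: NIH/3T3-derived 3T3Gli1-Luc cells carrying a stable Gli1-driven firefly luciferase reporter; series mostly up to about 92 µM; nearly all actives have a fitted effect of over 15% in size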)
In short: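 A Gli1 transcriptional response element controlled firefly luciferase in 3T3Gli1-Luc cells. Compounds and a positive control were added 4 hr after plating, and cells were incubated a further 24 hr at 37 C before luminescence detection.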

[2] = molecular target: Estrogen receptor beta (Homo sapiens) (UniProt Q92731); test: qHTS assay to identify small molecule agonists of the estrogen receptor beta (ER-beta) signaling pathway (AID 1259377; active means well fitted activation curve with a large enough effect in the signal ratio in the repeat runs, not every such curve was filed as active; the % refers to the signal ratio)
In short: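 HEK293T ER-beta-UAS-bla; 2% charcoal-stripped FBS; cells pre-incubated 6 hr, compound 16 hr, 37C/5% CO2; LiveBLAzer B/G FRET substrate 2 h RT; fluorescence intensity read.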

[3] = qHTS assay to identify small molecule agonists of the estrogen receptor beta (ER-beta) signaling pathway - cell viability counter screen (AID 1259380); further: nearly all actives have a fitted effect of over 30% in size; further: potency means the concentration at half of the fitted maximal effect
In short: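 CellTiter-Glo read, 30 min RT, same wells as bla assay; cells ER-beta-UAS-bla HEK293T; 16 hr compound, 37C; medium 2% charcoal-stripped FBS.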

[4] = molecular target: Androgen receptor (Homo sapiens) (UniProt P10275); test: qHTS assay to identify small molecule agonists of the androgen receptor (AR) signaling pathway in the presence of an antagonist (AID 1259381; calls by dose curve; further: nearly all actives have a fitted effect of over 15% in size)
In short: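 Test compounds at 15 concentrations were incubated for 16hr with MDA-kb2 reporter cells in presence of 3.0uM nilutamide (final). Signal: ONE-Glo luciferase luminescence.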

[5] = qHTS assay to identify small molecule agonists or antagonists of the thyroid stimulating hormone receptor (TSHR) signaling pathway - wild type cell line counter screen (AID 1259384; calls by dose curve)
In short: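 Counter screen in untransfected Hek293: compounds (15-point titration, triplicate) plus phosphodiesterase inhibitor Ro20-1724 added after 18 h plating; 30 min RT. Intracellular cAMP via competitive d2/cryptate immunoassay, 1 h incubation.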

[6] = qHTS assay to identify small molecule agonists of the estrogen receptor alpha (ER-alpha) signaling pathway in the presence of an antagonist - cell viability counter screen (AID 1259386);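 further: series mostly up to about 92 µM; cells exposed to compounds for 22 h at 37 °C before the viability read; nearly all actives have a fitted effect of over 30% in size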
In short: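 Viability counter screen using VM7Luc4E2 (full-length ER-alpha, four ERE-luciferase). The cells were treated with compounds alongside ICI-182,780 10.0nM for 22hr, and live-cell protease fluorescence was quantified with CellTiter-Fluor.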

[7] = qHTS assay to identify small molecule antagonists of the TGF-beta/Smad signaling pathway - cell viability counter screen (AID 1346824); further: nearly all actives have a fitted effect of over 50% in size
In short: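 Cytotoxicity counter-screen run in the same wells as the beta-lactamase Smad reporter read: CellTiter-Glo luminescence after 30 min at room temperature. HEK 293T SBE-bla cells had 5 hr compound exposure at 37 C with TGF-beta1 (0.25 ng/mL stock).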

[8] = qHTS assay to identify small molecule agonists of the TGF-beta/Smad signaling pathway - cell viability counter screen (AID 1346829); further: top concentration of the series differs between compounds; nearly all actives have a fitted effect of over 45% in size
In short: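 Here the cytotoxicity of library compounds is measured in SBE-bla HEK 293T cells treated for 5 hr, using CellTiter-Glo added to wells already read for the beta-lactamase reporter.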

[9] = qHTS assay to identify small molecule agonists of the TGF-beta/Smad signaling pathway (AID 1346859; active means well fitted activation curve with a large enough effect in the signal ratio in the repeat runs, not every such curve was filed as active; the % refers to the signal ratio; further: series mostly up to about 77 µM)
In short: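 SBE-bla HEK 293T, 4,000 cells/well, plated o/n; cpd in DMSO, 5 hr, 37 C/5% CO2; B/G FRET substrate 2 hr RT; ex 405, em 460/530 nm.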

[10] = molecular target: Thyrotropin-releasing hormone receptor (Homo sapiens) (UniProt P34981); test: qHTS assay to identify small molecule antagonists of the thyrotropin-releasing hormone receptor (TRHR) signaling pathway (AID 1346877; active means well fitted inhibition curve with a large enough effect in the repeat runs, not every such curve was filed as active; further: series mostly up to about 51 µM)
In short: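 Following an 18 h incubation at 37 °C and a 2 h calcium dye load, TRHR-HEK293 cells were exposed to compound (5 min, room temperature) and challenged with TRH, 1 nM final.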

[11] = qHTS assay to identify small molecule antagonists of the sonic hedgehog signaling (Shh) pathway (AID 1259369; calls by dose curve; further: nearly all actives have a fitted effect of over 45% in size)
In short: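 For antagonist detection, the reporter line received test compounds together with conditioned medium, incubated 24hr at 37 C, 5% CO2, then luminescence was recorded following 30min room-temperature luciferase reagent incubation.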

[12] = molecular target: Estrogen receptor beta (Homo sapiens) (UniProt Q92731); test: qHTS assay to identify small molecule antagonists of the estrogen receptor beta (ER-beta) signaling pathway (AID 1259378; active means well fitted inhibition curve with a large enough effect in the signal ratio in the repeat runs, not every such curve was filed as active; the % refers to the signal ratio)
In short: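 Antagonist mode: compounds added to beta-lactamase reporter HEK293T ER-beta-UAS cells stimulated with E2 (1nM final), 16 hr at 37C. LiveBLAzer B/G FRET substrate, 2 hours room temperature, fluorescence read-out.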

[13] = qHTS assay to identify small molecule agonists of the androgen receptor (AR) signaling pathway in the presence of an antagonist - cell viability counter screen (AID 1259379); further: nearly all actives have a fitted effect of over 25% in size; further: potency means the concentration at half of the fitted maximal effect;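 on activity change, negative = cytotoxicity: MDA-kb2 human breast cancer cells carrying an MMTV luciferase reporter; series mostly up to about 92 µM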
In short: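 Seed MDA-kb2 at 3,000 cells/well; incubate 5 hr, 37C, 0% CO2. Add nilutamide to 3.0uM final, then pin compounds at 15 concentrations. Incubate 16 hr. Add CellTiter-Fluor at 15 hr, read fluorescence after 1 hr.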

[14] = qHTS assay to identify small molecule antagonists of the estrogen receptor beta (ER-beta) signaling pathway - cell viability counter screen (AID 1259382);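 further: HEK293T cells carrying ER-beta-UAS-bla reporter stimulated with estradiol; series mostly up to about 92 µM; nearly all actives have a fitted effect of over 55% in size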
In short: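 In this multiplexed counter screen, cells were seeded at 2,000 per well in medium with 2% charcoal-stripped FBS and incubated 6 hr before compound and 1nM final E2 were added. Sixteen hours later, ATP-based luminescence reported viability.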

[15] = molecular target: Thyrotropin receptor (Homo sapiens) (UniProt P16473); test: qHTS assay to identify small molecule antagonists of the thyroid stimulating hormone receptor (TSHR) signaling pathway (AID 1259385; calls by dose curve; further: nearly all actives have a fitted effect of over 20% in size; further: potency means the concentration at half of the fitted maximal effect)
In short: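 Antagonist mode: compound-treated TSHR-expressing HEK293 cells were stimulated with 1.5 ng/mL TSH (final) in presence of Ro20-1724 for 30 min at RT. HTRF cAMP detection after 1 h; each compound tested at 15 concentrations, triplicate.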

[16] = molecular target: Progesterone receptor (Homo sapiens) (UniProt P06401); test: qHTS assay to identify small molecule agonists of the progesterone receptor (PR) signaling pathway (AID 1346784; calls by dose curve; further: nearly all actives have a fitted effect of over 30% in size)
In short: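 Beta-lactamase reporter read-out: after 16 hr compound treatment at 37C and a further 2 hr at room temperature with LiveBLAzer B/G FRET substrate, fluorescence was measured in PR-UAS-bla HEK 293T cells grown in 2% charcoal-stripped serum.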

[17] = qHTS assay to identify small molecule antagonists of the progesterone receptor (PR) signaling pathway - cell viability counter screen (AID 1346798);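 further: HEK293T PR-UAS-bla cells stimulated with the agonist R5020; series mostly up to about 92 µM; nearly all actives have a fitted effect of over 50% in size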
In short: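 HEK293T PR-UAS-bla, 2% charcoal-stripped FBS; 4 hr pre-plate; cpd + R5020, 16 h 37C; LiveBLAzer read first; then CellTiter-Glo 30 min RT, luminescence.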

[18] = qHTS assay to identify small molecule agonists of the progesterone receptor (PR) signaling pathway - cell viability counter screen (AID 1346799; calls by dose curve; further: nearly all actives have a fitted effect of over 45% in size)
In short: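 Luminescence from CellTiter-Glo, added after the beta-lactamase FRET read in the same wells, gave cytotoxicity in PR-UAS-bla HEK293T cells treated with compounds for 16 hr at 37C.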

[19] = molecular target: Estrogen receptor (Homo sapiens) (UniProt P03372); test: qHTS assay to identify small molecule agonists of the estrogen receptor alpha (ER-alpha) signaling pathway in the presence of an antagonist (AID 1259383; calls by dose curve; further: nearly all actives have a fitted effect of over 15% in size; further: potency means the concentration at half of the fitted maximal effect; on activation: top concentration of the series differs between compounds)
In short: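 Stably transfected VM7Luc4E2 reporter cells, kept 5 days in charcoal-stripped serum, received ICI-182,780 at 10.0nM final before compound addition. Following 22hr incubation at 37C and 5% CO2, luciferase signal was read by luminescence.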

[20] = molecular target: Progesterone receptor (Homo sapiens) (UniProt P06401); test: qHTS assay to identify small molecule antagonists of the progesterone receptor (PR) signaling pathway (AID 1346795; active means well fitted inhibition curve with a large enough effect in the signal ratio in the repeat runs, not every such curve was filed as active; the % refers to the signal ratio)
In short: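 Read-out is fluorescence from the LiveBLAzer B/G FRET substrate, cleaved by a UAS-controlled beta-lactamase in PR-UAS-bla HEK293T cells after 16 hr exposure to compound plus 1 nM promegestone (final), followed by 2 hr at room temperature.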

Sequence of Estrogen receptor (Homo sapiens) (P03372 whole entry, looked up): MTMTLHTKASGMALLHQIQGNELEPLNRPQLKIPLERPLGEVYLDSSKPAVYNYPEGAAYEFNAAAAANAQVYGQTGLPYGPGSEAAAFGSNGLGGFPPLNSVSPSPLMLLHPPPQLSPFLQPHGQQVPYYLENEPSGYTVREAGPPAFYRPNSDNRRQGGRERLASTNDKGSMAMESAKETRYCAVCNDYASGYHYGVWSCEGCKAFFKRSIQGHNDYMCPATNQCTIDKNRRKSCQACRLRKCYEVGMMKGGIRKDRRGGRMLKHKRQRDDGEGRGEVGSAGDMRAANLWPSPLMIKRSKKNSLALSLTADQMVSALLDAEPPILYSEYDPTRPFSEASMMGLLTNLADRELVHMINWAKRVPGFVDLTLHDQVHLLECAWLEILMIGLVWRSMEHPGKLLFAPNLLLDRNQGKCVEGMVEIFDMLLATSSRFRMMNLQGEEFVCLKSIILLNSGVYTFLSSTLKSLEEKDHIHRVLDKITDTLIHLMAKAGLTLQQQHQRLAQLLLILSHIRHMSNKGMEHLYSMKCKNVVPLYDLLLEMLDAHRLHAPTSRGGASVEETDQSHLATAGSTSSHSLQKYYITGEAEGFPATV
Sequence of Thyrotropin-releasing hormone receptor (Homo sapiens) (P34981 whole entry, looked up): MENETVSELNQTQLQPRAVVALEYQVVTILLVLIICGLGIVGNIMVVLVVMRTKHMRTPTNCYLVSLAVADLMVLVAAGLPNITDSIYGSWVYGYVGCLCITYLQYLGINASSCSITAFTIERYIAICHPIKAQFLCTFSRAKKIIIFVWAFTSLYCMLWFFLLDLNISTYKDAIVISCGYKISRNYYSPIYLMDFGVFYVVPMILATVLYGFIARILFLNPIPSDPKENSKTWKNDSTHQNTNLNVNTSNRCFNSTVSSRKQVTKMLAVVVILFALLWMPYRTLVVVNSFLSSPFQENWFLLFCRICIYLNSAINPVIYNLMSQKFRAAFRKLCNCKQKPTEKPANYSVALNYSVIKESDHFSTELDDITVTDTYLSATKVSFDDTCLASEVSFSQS
Sequence of Estrogen receptor beta (Homo sapiens) (Q92731 whole entry, looked up): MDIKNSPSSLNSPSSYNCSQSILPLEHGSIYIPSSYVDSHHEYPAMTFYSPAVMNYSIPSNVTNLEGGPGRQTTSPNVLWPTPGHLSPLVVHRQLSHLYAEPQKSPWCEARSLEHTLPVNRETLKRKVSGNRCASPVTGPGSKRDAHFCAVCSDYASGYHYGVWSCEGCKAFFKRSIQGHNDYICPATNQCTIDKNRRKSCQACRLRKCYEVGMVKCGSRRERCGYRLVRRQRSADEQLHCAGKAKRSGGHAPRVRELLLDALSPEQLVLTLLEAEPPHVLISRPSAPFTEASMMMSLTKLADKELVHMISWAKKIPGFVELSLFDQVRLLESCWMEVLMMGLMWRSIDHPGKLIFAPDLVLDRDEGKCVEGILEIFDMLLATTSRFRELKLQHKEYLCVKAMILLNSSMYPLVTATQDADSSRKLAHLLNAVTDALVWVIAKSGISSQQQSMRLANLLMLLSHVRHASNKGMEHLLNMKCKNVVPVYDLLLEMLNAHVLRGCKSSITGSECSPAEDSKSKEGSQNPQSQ
Sequence of Androgen receptor (Homo sapiens) (P10275 whole entry, looked up): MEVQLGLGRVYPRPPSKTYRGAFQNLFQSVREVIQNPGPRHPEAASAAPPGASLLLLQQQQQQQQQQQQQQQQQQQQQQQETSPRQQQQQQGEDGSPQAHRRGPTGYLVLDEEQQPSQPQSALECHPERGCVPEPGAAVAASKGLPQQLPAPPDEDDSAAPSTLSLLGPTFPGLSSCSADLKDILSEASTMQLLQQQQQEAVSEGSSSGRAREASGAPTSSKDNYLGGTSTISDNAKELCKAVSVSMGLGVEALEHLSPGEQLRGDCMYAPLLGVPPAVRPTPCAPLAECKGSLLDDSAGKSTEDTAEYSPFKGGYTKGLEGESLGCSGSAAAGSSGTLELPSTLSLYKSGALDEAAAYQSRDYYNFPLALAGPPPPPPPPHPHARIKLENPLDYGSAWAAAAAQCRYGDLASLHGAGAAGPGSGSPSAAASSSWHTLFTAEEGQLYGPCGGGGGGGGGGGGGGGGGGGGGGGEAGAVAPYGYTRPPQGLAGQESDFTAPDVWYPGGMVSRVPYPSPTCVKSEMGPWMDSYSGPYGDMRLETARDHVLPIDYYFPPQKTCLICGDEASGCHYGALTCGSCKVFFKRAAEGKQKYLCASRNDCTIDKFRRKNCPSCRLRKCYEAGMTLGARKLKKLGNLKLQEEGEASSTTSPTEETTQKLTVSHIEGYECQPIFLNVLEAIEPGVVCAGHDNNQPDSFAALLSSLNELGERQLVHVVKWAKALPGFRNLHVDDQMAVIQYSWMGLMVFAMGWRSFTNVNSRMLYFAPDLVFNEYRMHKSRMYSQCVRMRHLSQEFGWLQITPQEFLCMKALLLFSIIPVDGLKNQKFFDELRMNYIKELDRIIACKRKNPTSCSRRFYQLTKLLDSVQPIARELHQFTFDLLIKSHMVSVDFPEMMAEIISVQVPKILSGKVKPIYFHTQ
Sequence of Progesterone receptor (Homo sapiens) (P06401 whole entry, looked up): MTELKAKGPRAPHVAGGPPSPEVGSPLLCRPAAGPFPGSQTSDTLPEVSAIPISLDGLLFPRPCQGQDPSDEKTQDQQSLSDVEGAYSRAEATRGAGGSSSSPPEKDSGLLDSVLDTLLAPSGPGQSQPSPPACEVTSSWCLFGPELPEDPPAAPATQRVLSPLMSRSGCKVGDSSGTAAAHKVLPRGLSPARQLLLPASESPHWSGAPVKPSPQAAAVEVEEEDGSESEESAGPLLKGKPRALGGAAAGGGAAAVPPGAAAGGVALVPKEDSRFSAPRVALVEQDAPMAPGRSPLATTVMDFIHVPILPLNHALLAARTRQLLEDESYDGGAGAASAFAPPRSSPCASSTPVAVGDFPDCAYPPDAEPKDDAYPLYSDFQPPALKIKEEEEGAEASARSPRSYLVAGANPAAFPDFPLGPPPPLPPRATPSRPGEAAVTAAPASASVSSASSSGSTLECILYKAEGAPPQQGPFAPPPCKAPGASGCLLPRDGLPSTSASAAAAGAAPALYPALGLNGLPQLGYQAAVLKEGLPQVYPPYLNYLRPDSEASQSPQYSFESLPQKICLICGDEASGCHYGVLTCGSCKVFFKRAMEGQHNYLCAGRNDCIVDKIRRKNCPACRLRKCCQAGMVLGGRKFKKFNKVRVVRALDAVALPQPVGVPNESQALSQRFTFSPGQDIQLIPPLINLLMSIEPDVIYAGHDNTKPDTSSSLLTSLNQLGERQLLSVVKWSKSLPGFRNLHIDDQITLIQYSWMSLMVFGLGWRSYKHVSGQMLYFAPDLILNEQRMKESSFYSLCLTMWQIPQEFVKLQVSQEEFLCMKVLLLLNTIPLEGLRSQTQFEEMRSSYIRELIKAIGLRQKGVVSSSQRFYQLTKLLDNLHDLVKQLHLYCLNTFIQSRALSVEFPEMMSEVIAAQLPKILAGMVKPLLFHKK
Sequence of Thyrotropin receptor (Homo sapiens) (P16473 whole entry, looked up): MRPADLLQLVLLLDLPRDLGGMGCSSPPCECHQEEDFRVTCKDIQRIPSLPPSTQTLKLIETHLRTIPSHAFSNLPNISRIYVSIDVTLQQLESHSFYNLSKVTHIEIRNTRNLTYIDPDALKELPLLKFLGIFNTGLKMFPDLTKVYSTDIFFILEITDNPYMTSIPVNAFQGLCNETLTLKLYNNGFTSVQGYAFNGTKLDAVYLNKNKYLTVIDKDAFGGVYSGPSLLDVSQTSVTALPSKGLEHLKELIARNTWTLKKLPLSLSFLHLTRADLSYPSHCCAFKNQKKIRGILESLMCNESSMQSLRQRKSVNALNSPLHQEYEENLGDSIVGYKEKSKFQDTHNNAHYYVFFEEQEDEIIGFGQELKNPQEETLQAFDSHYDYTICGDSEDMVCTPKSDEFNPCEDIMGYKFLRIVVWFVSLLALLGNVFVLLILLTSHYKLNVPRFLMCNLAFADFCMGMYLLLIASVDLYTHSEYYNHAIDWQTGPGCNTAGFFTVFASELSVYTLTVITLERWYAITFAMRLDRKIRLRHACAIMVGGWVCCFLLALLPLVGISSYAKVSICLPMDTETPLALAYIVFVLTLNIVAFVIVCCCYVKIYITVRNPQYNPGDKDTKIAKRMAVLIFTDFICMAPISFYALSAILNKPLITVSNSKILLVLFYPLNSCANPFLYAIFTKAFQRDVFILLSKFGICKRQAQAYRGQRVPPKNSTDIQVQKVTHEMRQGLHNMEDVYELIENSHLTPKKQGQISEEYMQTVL

For `C[C@@H](O[C@H]1OCCN(Cc2n[nH]c(=O)[nH]2)[C@H]1c1ccc(F)cc1)c1cc(C(F)(F)F)cc(C(F)(F)F)c1`, the Potency [1] was “inactive”, the Potency [2] was “inactive” and the Potency [3] was 26.6 µM (active). The Potency [4] was “inactive”, the outcome [5] was “inactive” and the Potency [6] was “inactive”. The Potency [7] was “inactive”, the Potency [8] was “inactive” and the Potency [9] was “inactive”. The outcome [10] was “inactive”.

For `C[C@H]1C[C@H](O)c2ccsc2S1(=O)=O`, the Potency [11] was “inactive”, the Potency [2] was “inactive” and the Potency [12] was “inactive”. For the same compound, the Potency [13] was “inactive”, the Potency [3] was “inactive” and the Potency [4] was “inactive”. For the same compound, the Potency [14] was “inactive”, the outcome [5] was “inactive” and the Potency [15] was “inactive”. The Potency [6] was “inactive”, the Potency [16] was “inactive” and the Potency [17] was “inactive”. The Potency [18] was “inactive”, the Potency [8] was “inactive” and the Potency [9] was “inactive”.

With `C=C1C[C@@]23CC[C@H]4[C@@](C)(CCC[C@@]4(C)C(=O)O[C@@H]4O[C@H](CO)[C@@H](O)[C@H](O)[C@H]4O)[C@@H]2CC[C@]1(O[C@@H]1O[C@H](CO)[C@@H](O)[C@H](O[C@@H]2O[C@H](CO)[C@@H](O)[C@H](O)[C@H]2O)[C@H]1O[C@@H]1O[C@H](CO)[C@@H](O)[C@H](O)[C@H]1O)C3` the Potency [11] was “inactive”, the Potency [2] was “inactive” and the Potency [12] was “inactive”. For the same compound, the Potency [13] was “inactive”, the Potency [3] was “inactive” and the Potency [4] was “inactive”. The Potency [19] was “inactive”, the outcome [5] was “inactive” and the Potency [15] was “inactive”. For the same compound, the Potency [6] was “inactive”, the Potency [16] was “inactive” and the Potency [20] was “inactive”. For the same compound, the Potency [17] was “inactive”, the Potency [18] was “inactive” and the Potency [7] was “inactive”. For the same compound, the Potency [8] was “inactive”, the Potency [9] was “inactive” and the outcome [10] was “inactive”.

With `CCOC(=O)C1=C(C)NC(C)=C(C(=O)OC)C1c1cccc(Cl)c1Cl` (configuration not stated) the Potency [1] was “inactive”, the Potency [2] was “inactive” and the Potency [13] was “inactive”. For the same compound, the Potency [14] was “inactive”, the Potency [19] was “inactive” and the outcome [5] was “inactive”. For the same compound, the Potency [15] was “inactive”, the Potency [6] was “inactive” and the Potency [16] was “inactive”. For the same compound, the Potency [8] was “inactive”, the Potency [9] was “inactive” and the outcome [10] was “inactive”.

In the case of `O=C(O)CCc1nc(-c2ccccc2)c(-c2ccccc2)o1`, the Potency [1] is reported as “inactive”, the Potency [2] is reported as “inactive” and the Potency [13] is reported as “inactive”. For the same compound, the Potency [14] was “inactive”, the Potency [19] was “inactive” and the outcome [5] was “inactive”. The Potency [15] was “inactive”, the Potency [6] was “inactive” and the Potency [16] was “inactive”. The Potency [20] was “inactive”, the Potency [17] was “inactive” and the Potency [7] was “inactive”. The Potency [8] was “inactive”, the Potency [9] was “inactive” and the outcome [10] was “inactive”.

In the case of `O=C(/C=C/c1ccccc1)OCCc1ccccc1`, the Potency [11] is reported as “inactive”, the Potency [2] is reported as “inactive” and the Potency [12] is reported as “inactive”. For the same compound, the Potency [13] was “inactive”, the Potency [3] was “inactive” and the Potency [4] was “inactive”. For the same compound, the Potency [14] was “inactive”, the Potency [19] was 3.44 µM (active) and the outcome [5] was “inactive”. For the same compound, the Potency [15] was 68.6 µM (active), the Potency [6] was “inactive” and the Potency [16] was “inactive”. For the same compound, the Potency [20] was “inactive”, the Potency [17] was “inactive” and the Potency [18] was “inactive”. The Potency [8] was “inactive”, the Potency [9] was “inactive” and the outcome [10] was “inactive”.

For `Cc1cc(=O)c2c(O)c3c(O)cc(=O)c4c3c3c(cc(O)c1c23)C(C)(C)C=4O`, the activity change [1] was -5.72% [at 18.9 µM, stronger effect = higher value], the activation [2] was -11.3% [at 19 µM] and the Potency [13] was 1.46 µM (active). It also gave a cAMP activity change [5] of 14.8% [at 18.9 µM], an activity change, negative = cytotoxicity [6] of -17.3% [at 19 µM] and an activation [16] of -2.51% [at 19 µM]. It also gave an activity, negative = inhibition [10] of 1.99% [at 10.5 µM].

With `C=CCc1ccccc1OCC(O)CNC(C)C` (configuration not stated) the Potency [1] was “inactive”, the Potency [13] was “inactive” and the Potency [4] was “inactive”. The Potency [14] was “inactive”, the outcome [5] was “inactive” and the Potency [15] was “inactive”. For the same compound, the Potency [6] was “inactive”, the Potency [16] was “inactive” and the Potency [20] was “inactive”. For the same compound, the Potency [17] was “inactive”, the Potency [7] was “inactive” and the Potency [8] was “inactive”. The Potency [9] was “inactive” and the outcome [10] was “inactive”.

For `CCCCCCNC(=O)n1cc(F)c(=O)[nH]c1=O`, the Potency [1] was “inactive”, the Potency [12] was “inactive” and the Potency [13] was “inactive”. The Potency [14] was “inactive”, the outcome [5] was “inactive” and the Potency [15] was “inactive”. For the same compound, the Potency [6] was “inactive”, the Potency [16] was “inactive” and the Potency [17] was “inactive”. The Potency [18] was “inactive”, the Potency [7] was “inactive” and the Potency [8] was “inactive”. For the same compound, the Potency [9] was “inactive”.
